Consider 40 molecules from the supplement of paper PMC8975748.

SMILES strings stand for the structures. Where a name gives a salt, the structure may show the parent alone.

The experiment has as its system Saccharomyces cerevisiae BY4741 SeMeCo community. Description: z-score of subpopulation abundance vs DMSO median, subpopulation auxotrophic for H; higher = larger share of this subpopulation than in DMSO controls. As to conditions: 10 µM; 24 h; SM minimal medium; subpopulation (auxotrophy): H. The method, then:
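Fluorescent four-plasmid SeMeCo (self-establishing metabolically cooperating S. cerevisiae BY4741 community; plasmids pH-mRuby2, pL-mWasabi, pU-eCFP, pM-TagRFP657) was grown 24 h in minimal SM medium with each Selleck FDA-approved drug at 10 µM in 384-well plates. Cells were fixed and imaged by high-content confocal microscopy. For each auxotrophic subpopulation (and the prototroph), a z-score gives the deviation from the DMSO vehicle-control population median.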
With `COc1ccc(C(CN(C)C)C2(O)CCCCC2)cc1` (stereo not given) [Venlafaxine], the “z-score of subpopulation abundance” value was -1.33.

Consider `O=C(O[C@H]1C[C@H]2CC[C@@H](C1)[N+]21CCCC1)C(O)(c1ccccc1)c1ccccc1` [Trospium chloride], for which the “z-score of subpopulation abundance” value was -0.71.

`Oc1cccc2cccnc12` [8-Hydroxyquinoline]: the “z-score of subpopulation abundance” value turned out to be 0.93.

For `Nc1nc(N)nc(NC2CC2)n1` [Cyromazine], the “z-score of subpopulation abundance” value came out at 0.14.

Turning to `COc1ccc(C(CN(C)C)C2(O)CCCCC2)cc1` (stereo not given) [Venlafaxine HCl], the “z-score of subpopulation abundance” value is -0.98.

As for `O=c1[nH]c2ccccc2n1CCCN1CCC(n2c(=O)[nH]c3cc(Cl)ccc32)CC1` [Domperidone], the “z-score of subpopulation abundance” value turned out to be 0.24.

Consider `COc1ccc(C=O)cc1` [p-Anisaldehyde], for which the “z-score of subpopulation abundance” value is -0.35.

Consider `Oc1cc(Cl)ccc1Oc1ccc(Cl)cc1Cl` [Triclosan], for which the “z-score of subpopulation abundance” value is -1.93.

In the case of `CC(C)(O)C(Cl)(Cl)Cl` [Chlorobutanol], the “z-score of subpopulation abundance” value is -0.15.

Regarding `C=CN1CCCC1=O.II` [Povidone iodine], the “z-score of subpopulation abundance” value stood at 1.96.

Regarding `CC(C)=CCOc1c2occc2cc2ccc(=O)oc12` [Imperatorin], the “z-score of subpopulation abundance” value is 0.08.

Consider `COC(=O)C1=CCCN(C)C1` [Arecoline HBr], for which the “z-score of subpopulation abundance” value is 0.32.

Regarding `CN(C)C(=O)Oc1ccc[n+](C)c1` [Pyridostigmine Bromide], the “z-score of subpopulation abundance” value amounted to 0.16.

Regarding `CN1[C@@H]2C[C@@H](OC(=O)[C@H](CO)c3ccccc3)C[C@H]1[C@@H]1O[C@@H]12` [Scopolamine HBr trihydrate], the “z-score of subpopulation abundance” value was -0.46.

As for `NCCc1c[nH]c2ccc(O)cc12` [Serotonin HCl], the “z-score of subpopulation abundance” value was -1.54.

On to `CCC1=C[C@H]2CN3CCc4c([nH]c5ccccc45)[C@](C(=O)OC)(C2)[C@H]13` [Catharanthine], for which the “z-score of subpopulation abundance” value is -0.99.

As to `CCN(CC)CCOC(=O)C(O)(c1ccccc1)c1ccccc1` [Benactyzine hydrochloride], the “z-score of subpopulation abundance” value is -0.16.

For `CN1C(=O)COc2c(C(=O)NC3CN4CCC3CC4)cc(Cl)cc21` (stereo not given) [Azasetron HCl], the “z-score of subpopulation abundance” value is -0.91.

In the case of `C[N+]12CCC(CC1)C(OC(=O)C(O)(c1ccccc1)c1ccccc1)C2` (stereo not given) [Clidinium Bromide], the “z-score of subpopulation abundance” value was -0.48.

As to `N[C@@H]1C[C@H]1c1ccccc1` [Tranylcypromine (2-PCPA) HCl], the “z-score of subpopulation abundance” value is -0.67.

For the molecule `CN[C@@H]1[C@@H](O)[C@@H](O[C@@H]2[C@@H](O)[C@H](O[C@H]3O[C@H]([C@@H](C)O)[C@@H](O)[C@H](O)[C@H]3N)[C@@H](N)C[C@H]2N)OC[C@]1(C)O` [Geneticin (G418 Sulfate)], the “z-score of subpopulation abundance” value is -0.21.

Take `COc1ccc2c3c([nH]c2c1)C(C)=NCC3` [Harmaline]: the “z-score of subpopulation abundance” value was 2.23.

Turning to `CN1[C@@H]2CC[C@H]1C[C@@H](OC(=O)C(CO)c1ccccc1)C2` (stereo not given in full) [Atropine sulfate monohydrate], the “z-score of subpopulation abundance” value was -0.43.

`CC(=O)O[C@H]1C[C@@H]2CC[C@@H]3[C@H](CC[C@@]4(C)[C@H]3C[C@H]([N+]3(C)CCCCC3)[C@@H]4OC(C)=O)[C@@]2(C)C[C@@H]1[N+]1(C)CCCCC1` [Pancuronium dibromide]: the “z-score of subpopulation abundance” value is -0.63.

Take `CCN(C)C(=O)Oc1cccc([C@H](C)N(C)C)c1` [Rivastigmine]: the “z-score of subpopulation abundance” value is -0.34.

Regarding `CN(C)[C@@H]1C(=O)C(C(N)=O)=C(O)[C@@]2(O)C(=O)C3=C(O)c4c(O)cccc4[C@@](C)(O)[C@H]3C[C@@H]12` [Tetracycline HCl], the “z-score of subpopulation abundance” value was 1.08.

With `O=[N+]([O-])C(Br)(CO)CO` [Bronopol], the “z-score of subpopulation abundance” value is -0.52.

In the case of `CCCCCCCCCCCCCCCC[n+]1ccccc1` [Cetylpyridinium Chloride], the “z-score of subpopulation abundance” value is 19.3.

In the case of `C[C@@H]1CC[C@H]2[C@@H](C)C(=O)O[C@@H]3O[C@@]4(C)CC[C@@H]1[C@]32OO4` [Artemisinin], the “z-score of subpopulation abundance” value was found to be 1.06.

Turning to `CCOC(=O)Nc1ccc(NCc2ccc(F)cc2)cc1N` [Retigabine 2HCl], the “z-score of subpopulation abundance” value was 1.44.

Turning to `C[C@@H]1O[C@@H](O[C@H]2C[C@@H](O)[C@]3(CO)[C@H]4[C@H](O)C[C@]5(C)[C@@H](C6=CC(=O)OC6)CC[C@]5(O)[C@@H]4CC[C@]3(O)C2)[C@H](O)[C@H](O)[C@H]1O` [Ouabain], the “z-score of subpopulation abundance” value is -1.13.

Turning to `CCN1CC2(OC(=O)c3ccccc3NC(C)=O)CCC(OC)C34C1C(CC23)C1(O)CC(OC)C2CC4C1(O)C2OC` (stereo not given) [Lappaconitine], the “z-score of subpopulation abundance” value was -0.16.

For `CC[C@@H](C(N)=O)N1CCCC1=O` [Levetiracetam], the “z-score of subpopulation abundance” value is -0.46.

For the molecule `CC(NC(C)(C)C)C(=O)c1cccc(Cl)c1` (stereo not given) [Amfebutamone (Bupropion) HCl], the “z-score of subpopulation abundance” value was -0.63.

Take `Cc1cc(O)ccc1Cl` [Chlorocresol]: the “z-score of subpopulation abundance” value is -0.85.

`C[CH2][Hg][S]c1ccccc1C(=O)[O-].[Na+]` [Thimerosal]: the “z-score of subpopulation abundance” value amounted to 7.64.

On to `CC(=O)OCC1=C(C(=O)O)N2C(=O)C(N)C2SC1` (stereo not given) [7-Aminocephalosporanic acid], for which the “z-score of subpopulation abundance” value was determined as 0.4.

With `CC(C)N(CCC(C(N)=O)(c1ccccc1)c1ccccn1)C(C)C` (stereo not given) [Disopyramide], the “z-score of subpopulation abundance” value was determined as 1.28.

As to `C=C(C)[C@H]1Cc2c(ccc3c2O[C@@H]2COc4cc(OC)c(OC)cc4[C@@H]2C3=O)O1` [Rotenone (Barbasco)], the “z-score of subpopulation abundance” value came to 0.51.

As for `C[N+](C)(C)CCCCCCCCCC[N+](C)(C)C` [Decamethonium Bromide], the “z-score of subpopulation abundance” value is 0.07.
